PubChem BioAssay AID1159580 (chemical genetic matrix, 2015)
Among all 5,500 compounds or so, about 2,000 (36%) were called active. About 18% were inconclusive and are not listed. The list shows a part of the results. Unmarked numbers belong to inactive results. Rule as the data show it: active = normalized growth mostly below about 0.91 (no sharp cut-off); inconclusive = no clear call, values can overlap the other calls; inactive = mostly above about 0.92.

Test: chemical genetic growth profiling, strain panel (AID 1159580);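 also: tested at 20 µM; growth read once vehicle control cultures reached saturation at 30 °C; 1 = growth at the plate median or of vehicle wells; lower values mean less growth of the strain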
Conditions: growth OD

CC(=O)O.CC(=O)O.[Cd]
normalized growth (S. cerevisiae deletion strains, locus YJR043C, strain POL32, hits give low values): 0.298 (active)
normalized growth (S. cerevisiae deletion strains, locus YJR075W, strain HOC1, hits give low values): 0.202 (active)
normalized growth (S. cerevisiae deletion strains, locus YKL009W, strain mrt4, hits give low values): 0.639 (active)
normalized growth (S. cerevisiae deletion strains, locus YKL068W, hits give low values): 0.651 (active)
normalized growth (S. cerevisiae deletion strains, locus YKL085W, strain MDH1 (second series), hits give low values): 0.372 (active)
normalized growth (S. cerevisiae deletion strains, locus YKL085W, strain MDH1, hits give low values): 0.372 (active)
normalized growth (S. cerevisiae deletion strains, locus YKL160W, strain elf1, hits give low values): 0.533 (active)
normalized growth (S. cerevisiae deletion strains, locus YKL190W, strain CNB1, hits give low values): 0.125 (active)
normalized growth (S. cerevisiae deletion strains, locus YKR001C, strain vps1, hits give low values): 0.12 (active)
normalized growth (S. cerevisiae deletion strains, locus YKR026C, strain gcn3, hits give low values): 0.82 (active)
normalized growth (S. cerevisiae deletion strains, locus YKR091W, strain srl3, hits give low values): 0.793 (active)
normalized growth (S. cerevisiae deletion strains, locus YLL001W, strain dnm1, hits give low values): 0.68 (active)
normalized growth (S. cerevisiae deletion strains, locus YLL026W, hits give low values): 0.603 (active)
normalized growth (S. cerevisiae deletion strains, locus YLL041C, strain sdh2, hits give low values): 0.785 (active)
normalized growth (S. cerevisiae deletion strains, locus YLR027C, strain aat2, hits give low values): 0.664 (active)
normalized growth (S. cerevisiae deletion strains, locus YLR039C, strain RIC1, hits give low values): 0.166 (active)
normalized growth (S. cerevisiae deletion strains, locus YLR058C, strain SHM2, hits give low values): 0.154 (active)
normalized growth (S. cerevisiae deletion strains, locus YLR102C, strain apc9, hits give low values): 0.464 (active)
normalized growth (S. cerevisiae deletion strains, locus YLR221C, strain rsa3, hits give low values): 0.669 (active)
normalized growth (S. cerevisiae deletion strains, locus YLR258W, strain gsy2, hits give low values): 0.698 (active)
normalized growth (S. cerevisiae deletion strains, locus YLR262C, strain YPT6 (second series), hits give low values): 0.403 (active)
normalized growth (S. cerevisiae deletion strains, locus YLR262C, strain YPT6, hits give low values): 0.133 (active)
normalized growth (S. cerevisiae deletion strains, locus YLR268W, strain sec22, hits give low values): 0.158 (active)
normalized growth (S. cerevisiae deletion strains, locus YLR320W, strain mms22, hits give low values): 0.696 (active)
normalized growth (S. cerevisiae deletion strains, locus YLR330W, strain CHS5, hits give low values): 0.811 (active)
normalized growth (S. cerevisiae deletion strains, locus YLR342W, strain FKS1 (second series), hits give low values): 0.311 (active)
normalized growth (S. cerevisiae deletion strains, locus YLR342W, strain FKS1, hits give low values): 0.862 (active)
normalized growth (S. cerevisiae deletion strains, locus YLR357W, strain rsc2, hits give low values): 0.522 (active)
normalized growth (S. cerevisiae deletion strains, locus YLR370C, strain arc18, hits give low values): 0.313 (active)
normalized growth (S. cerevisiae deletion strains, locus YLR371W, strain rom2, hits give low values): 0.188 (active)
normalized growth (S. cerevisiae deletion strains, locus YLR384C, strain iki3, hits give low values): 0.804 (active)
normalized growth (S. cerevisiae deletion strains, locus YLR418C, strain cdc73, hits give low values): 0.175 (active)
normalized growth (S. cerevisiae deletion strains, locus YML016C, strain PPZ1, hits give low values): 0.224 (active)
normalized growth (S. cerevisiae deletion strains, locus YML032C, strain rad52, hits give low values): 0.313 (active)
normalized growth (S. cerevisiae deletion strains, locus YML120C, strain ndi1, hits give low values): 0.695 (active)
normalized growth (S. cerevisiae deletion strains, locus YML124C, strain tub3, hits give low values): 0.304 (active)
normalized growth (S. cerevisiae deletion strains, locus YMR058W, strain fet3, hits give low values): 0.0708 (active)
normalized growth (S. cerevisiae deletion strains, locus YMR078C, strain ctf18, hits give low values): 0.462 (active)
normalized growth (S. cerevisiae deletion strains, locus YMR125W, strain sto1, hits give low values): 0.87 (active)
normalized growth (S. cerevisiae deletion strains, locus YMR129W, hits give low values): 0.802 (active)
normalized growth (S. cerevisiae deletion strains, locus YMR205C, strain PFK2, hits give low values): 0.675 (active)
normalized growth (S. cerevisiae deletion strains, locus YMR223W, strain ubp8, hits give low values): 0.271 (active)
normalized growth (S. cerevisiae deletion strains, locus YMR231W, strain pep5, hits give low values): 0.179 (active)
normalized growth (S. cerevisiae deletion strains, locus YMR263W, strain SAP30, hits give low values): 0.221 (active)
normalized growth (S. cerevisiae deletion strains, locus YMR307W, strain GAS1, hits give low values): 0.172 (active)
normalized growth (S. cerevisiae deletion strains, locus YNL067W, strain RPL9B, hits give low values): 0.289 (active)
normalized growth (S. cerevisiae deletion strains, locus YNL071W, strain lat1, hits give low values): 0.757 (active)
normalized growth (S. cerevisiae deletion strains, locus YNL128W, strain TEP1, hits give low values): 0.234 (active)
normalized growth (S. cerevisiae deletion strains, locus YNL153C, strain GIM3, hits give low values): 0.468 (active)
normalized growth (S. cerevisiae deletion strains, locus YNL209W, strain ssb2, hits give low values): 0.583 (active)
normalized growth (S. cerevisiae deletion strains, locus YNL233W, strain BNI4, hits give low values): 0.394 (active)
normalized growth (S. cerevisiae deletion strains, locus YNL248C, strain rpa49, hits give low values): 0.765 (active)
normalized growth (S. cerevisiae deletion strains, locus YNL250W, strain rad50, hits give low values): 0.269 (active)
normalized growth (S. cerevisiae deletion strains, locus YNL271C, strain bni1, hits give low values): 0.3 (active)
normalized growth (S. cerevisiae deletion strains, locus YNL298W, strain CLA4, hits give low values): 0.345 (active)
normalized growth (S. cerevisiae deletion strains, locus YNL307C, strain MCK1, hits give low values): 0.124 (active)
normalized growth (S. cerevisiae deletion strains, locus YNL322C, strain KRE1 (second series), hits give low values): 0.547 (active)
normalized growth (S. cerevisiae deletion strains, locus YNL322C, strain KRE1, hits give low values): 0.139 (active)
normalized growth (S. cerevisiae deletion strains, locus YNR049C, strain mso1, hits give low values): 0.819 (active)
normalized growth (S. cerevisiae deletion strains, locus YNR052C, strain pop2, hits give low values): 0.164 (active)
normalized growth (S. cerevisiae deletion strains, locus YOL006C, strain TOP1, hits give low values): 0.153 (active)
normalized growth (S. cerevisiae deletion strains, locus YOL012C, strain htz1): 0.261
normalized growth (S. cerevisiae deletion strains, locus YOL147C, strain pex11, hits give low values): 0.32 (active)
normalized growth (S. cerevisiae deletion strains, locus YOR001W, strain rrp6, hits give low values): 0.752 (active)
normalized growth (S. cerevisiae deletion strains, locus YOR061W, strain CKA2, hits give low values): 0.269 (active)
normalized growth (S. cerevisiae deletion strains, locus YOR069W, strain VPS5, hits give low values): 0.222 (active)
normalized growth (S. cerevisiae deletion strains, locus YOR070C, strain gyp1, hits give low values): 0.669 (active)
normalized growth (S. cerevisiae deletion strains, locus YOR080W, strain dia2, hits give low values): 0.851 (active)
normalized growth (S. cerevisiae deletion strains, locus YOR083W, strain WHI5, hits give low values): 0.59 (active)
normalized growth (S. cerevisiae deletion strains, locus YOR106W, strain vam3, hits give low values): 0.408 (active)
normalized growth (S. cerevisiae deletion strains, locus YOR136W, strain idh2, hits give low values): 0.263 (active)
normalized growth (S. cerevisiae deletion strains, locus YOR144C, strain elg1, hits give low values): 0.461 (active)
normalized growth (S. cerevisiae deletion strains, locus YOR184W, strain ser1, hits give low values): 0.25 (active)
normalized growth (S. cerevisiae deletion strains, locus YOR265W, strain rbl2, hits give low values): 0.769 (active)
normalized growth (S. cerevisiae deletion strains, locus YOR270C, strain vph1, hits give low values): 0.405 (active)
normalized growth (S. cerevisiae deletion strains, locus YOR290C, strain snf2, hits give low values): 0.927
normalized growth (S. cerevisiae deletion strains, locus YOR316C, strain cot1, hits give low values): 0.356 (active)
normalized growth (S. cerevisiae deletion strains, locus YPL051W, strain arl3, hits give low values): 0.207 (active)
normalized growth (S. cerevisiae deletion strains, locus YPL055C, strain LGE1, hits give low values): 0.169 (active)
normalized growth (S. cerevisiae deletion strains, locus YPL078C, strain atp4, hits give low values): 0.707 (active)
normalized growth (S. cerevisiae deletion strains, locus YPL106C, strain sse1, hits give low values): 1.01
normalized growth (S. cerevisiae deletion strains, locus YPL240C, strain hsp82, hits give low values): 0.731 (active)
normalized growth (S. cerevisiae deletion strains, locus YPL241C, strain CIN2, hits give low values): 0.271 (active)
normalized growth (S. cerevisiae deletion strains, locus YPR119W, strain clb2, hits give low values): 0.433 (active)
normalized growth (S. cerevisiae deletion strains, locus YPR141C, strain kar3, hits give low values): 0.418 (active)
normalized growth (S. cerevisiae deletion strains, locus YPR163C, strain tif3, hits give low values): 0.441 (active)
normalized growth (S. cerevisiae deletion strains, locus YPR167C, strain met16, hits give low values): 0.387 (active)
normalized growth (S. cerevisiae deletion strains, strain wtn01, hits give low values): 0.254 (active)
normalized growth (S. cerevisiae strains, strain wild type, hits give low values): 0.13 (active)
